A short description of test [1]: qHTS to identify inhibitors of the type 1 interferon - major histocompatibility complex class I in skeletal muscle: primary screen against the NCATS Mechanism Interrogation Plate v5.0 (MIPE) Libary (AID 1347411).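 Note: plate controls were vehicle for no effect and reference inhibitor for full effect; nearly all actives have a fitted effect of over 65% in size.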 The method, boiled down:
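Luminescence from HiBiT-tagged endogenous HLA-B*08:01 served as the MHC class I read-out. CRISPR-engineered C25cl48 human myoblasts received 4.0 ng/ml IFN-beta plus compound for 24 hrs, with an 11-point, 1:3 series topping at 46 uM final.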
(In qHTS, concentration-response curves come from the screen itself.)

Test [2] deals with Glutathione peroxidase 1 (Homo sapiens) (UniProt P07203). Kind of test: Primary qHTS Assay for Inhibitors of Recombinant Selenoprotein Glutathione Peroxidase 1 (GPX1) (AID 1845191). Note: nearly all actives have a fitted effect of over 65% in size. The method, boiled down:
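GR-coupled assay: compounds preincubated 30 min at room temperature with GPX1, then reaction started with CHP; final 10 nM GPX1, 1 mM GSH, 0.5 mM CHP, 0.5 mM NADPH, 100 nM GR, 0.01% BSA, pH 7.5 Tris buffer. NADPH fluorescence (340/450 nm) read at 0 and 15 min.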

The target of test [3] is Phospholipid hydroperoxide glutathione peroxidase GPX4 (Homo sapiens) (UniProt P36969). Description: Primary qHTS Assay for Inhibitors of Recombinant Selenoprotein Glutathione Peroxidase 4 (GPX4) (AID 1845192). For activity change, negative = inhibition: % is set by controls: 0 for no effect and ±100 for the full control effect. Note: nearly all actives have a fitted effect of over 65% in size. Note: potency is the fitted concentration of half-maximal effect. The note with it: outcome: dose series up to 50 µM unless noted. The method, boiled down: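 GR-coupled assay: recombinant GPX4 preincubated 30 min with compound at room temperature; final 200 nM GPX4, 1 mM GSH, 0.5 mM cumene hydroperoxide, 0.5 mM NADPH, 100 nM GR, 0.01% BSA, pH 7.5 Tris. NADPH fluorescence (340/450 nm) read at 0 and 15 min.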
Chain of Phospholipid hydroperoxide glutathione peroxidase GPX4 (Homo sapiens) (P36969 whole entry, looked up): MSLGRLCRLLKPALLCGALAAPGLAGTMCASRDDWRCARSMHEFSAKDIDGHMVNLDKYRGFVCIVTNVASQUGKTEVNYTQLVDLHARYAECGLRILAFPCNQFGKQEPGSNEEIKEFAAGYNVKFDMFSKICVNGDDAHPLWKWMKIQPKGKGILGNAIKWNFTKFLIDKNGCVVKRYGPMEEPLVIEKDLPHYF

A short description of test [4]: qHTS drug screen for cell cycle checkpoint inhibitors in PARPi-resistant BRCA-mutant ovarian cancer cell lines. (AID 1963452; calls by dose curve; note: potency is the fitted concentration of half-maximal effect). The following applies: PEO1/OlaR viability, CellTiter-Glo luminescence, 96 h; for Z-AUC: stronger effect = lower value. Summed up:
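PEO1, PEO4 and PEO1/OlaR ovarian cancer cells, 600 per well, exposed 96 h at 37C to a dilution series. Viability read by CellTiter-Glo luminescence, normalized to DMSO and empty wells; activity summarized as Z-AUC.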

A short description of test [5]: Primary qHTS for inhibitors of nuclear receptor binding SET domain protein 2 (NSD2) in an RCH-ACV wild type WT cells (2C) (AID 1645877). Note: potency is the fitted concentration of half-maximal effect; nearly all actives have a fitted effect of over 70% in size.
The nature of test [6]: qHTS assay to identify inhibitors of the type 1 interferon - major histocompatibility complex class I in skeletal muscle: Counter screen cell viability and HiBit confirmation (AID 1347412). For activity change, negative = inhibition: % is set by controls: 0 for no effect and ±100 for the full control effect. For all read-outs here: nearly all actives have a fitted effect of over 60% in size. Note: potency is the fitted concentration of half-maximal effect. The following applies: iHSKM muscle cells + IFN-b, HiBiT or CellTiter-Glo, 24 h; for activity change, negative = inhibition: at 45.9 µM (top of the series). Summed up:
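Myoblasts (C25cl48, HLA-B HiBiT) seeded in medium without dexamethasone, IFN-b 4 ng/ml added except unstimulated columns; 1 hr later compounds pinned (12-pt 1:3, top 46 uM final). Incubated 24 hrs, lysed 10 min, luminescence measured.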

Test [7] is described as follows: Primary qHTS for inhibitors of nuclear receptor binding SET domain protein 2 (NSD2) in an isogenic RCH-ACV NSD2 p.E1099K mutant (9B) (AID 1645876). Note: potency is the fitted concentration of half-maximal effect; nearly all actives have a fitted effect of over 70% in size.
Setting [8] is: measured here: PEO1 parental Z-AUC.

Inconclusive results are not listed. Active and inactive are the calls of the source. Unless noted, calls come from the whole dose curve; as a rule, active = well fitted curve in the direction sought with a large enough effect; inconclusive = small, poorly fitted or top-dose-only effect, or another doubt; inactive = no such curve, though single readings can be large; an effect the other way counts as inactive or inconclusive.

Chain of Glutathione peroxidase 1 (Homo sapiens) (P07203 whole entry, looked up): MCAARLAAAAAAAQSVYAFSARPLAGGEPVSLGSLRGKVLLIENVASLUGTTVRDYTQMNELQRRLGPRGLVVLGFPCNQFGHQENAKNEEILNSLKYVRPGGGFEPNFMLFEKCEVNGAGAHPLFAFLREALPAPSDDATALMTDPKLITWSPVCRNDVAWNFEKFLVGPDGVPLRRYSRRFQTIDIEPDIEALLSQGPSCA

For the compound `CC(=O)N1CCC(Nc2cc(C(=O)NC[C@H](O)CN3CCc4ccccc4C3)ncn2)CC1`, the Potency entry in test [1], in test [2] and in test [3] was “inactive” in each case. For the same compound, the Z-AUC in test [4] is 0.665 (inactive); in test [4] (setting [8]), 0.224; in test [4] (measured here: PEO4 Z-AUC), 0.188.
Consider `CC(C)OC(=O)[C@H](C)N[P@](=O)(OC[C@H]1O[C@@H](n2ccc(=O)[nH]c2=O)[C@](C)(F)[C@@H]1O)Oc1ccccc1`, for which the Potency result in test [1] and in test [3] was “inactive” throughout. Further, the Z-AUC in test [4] is -0.0429 (inactive); in test [4] (setting [8]), 0.659; in test [4] (measured here: PEO4 Z-AUC) it was 0.765.
Turning to `N#CCC1(n2cc(-c3ncnc4[nH]ccc34)cn2)CN(C2CCN(C(=O)c3ccnc(C(F)(F)F)c3F)CC2)C1`, the Potency in test [5] was 18600 nM (active); in test [3], 20200 nM (active); in test [6] (HiBiT), 1570 nM (active). Further, the figures for the Z-AUC in test [4], in test [4] (setting [8]) and in test [4] (measured here: PEO4 Z-AUC) were -0.205 (inactive), -0.513 and -0.617, respectively. For the same compound, the activity change, negative = inhibition in test [6] (Viability) was 14.7% (inactive).
As for `Nc1nc2c(c(=O)[nH]1)N1CN(c3ccc(C(=O)N[C@@H](CCC(=O)O)C(=O)O)cc3)CC1CN2` (some centres not stated), the Potency in test [7] was 833 nM (active); in test [5], 742 nM (active). The Potency entry in test [2] and in test [3] was “inactive” throughout. For the same compound, the results for the Z-AUC in test [4], in test [4] (setting [8]) and in test [4] (measured here: PEO4 Z-AUC) were -1.54 (inactive), -1.06 and -0.345, respectively. The activity change, negative = inhibition in test [6] (Viability) is -12% (inactive).
In the case of `CN1CCN(c2ccc(Nc3ncc4cc(C#N)c(=O)n(C5CCCC5)c4n3)cc2)CC1`, the figures for the Potency in test [7], in test [5] and in test [6] (HiBiT) were 590 nM (active), 525 nM (active) and 9910 nM (active), respectively. Besides, the Potency result in test [2] and in test [3] was “inactive” throughout. The results for the Z-AUC in test [4], in test [4] (setting [8]) and in test [4] (measured here: PEO4 Z-AUC) were -0.464 (inactive), 0.47 and 0.542, respectively. In test [6] (Viability), the activity change, negative = inhibition was -23.1% (inactive).
Consider `CC(=O)/C=C1/C(=O)N(C)c2ccccc21`, for which the Potency in test [6] (HiBiT) was 19800 nM (active). Moreover, the activity change, negative = inhibition in test [6] (Viability) is -2.06% (inactive).
Regarding `CC[C@@H](Oc1cccc(CN(CCCOc2ccc(OC)cc2)c2nc3ccccc3o2)c1)C(=O)O`, the Potency entry in test [1] and in test [2] was “inactive” throughout. Besides, the Z-AUC in test [4] is 1.26 (inactive); in test [4] (setting [8]), 0.312; in test [4] (measured here: PEO4 Z-AUC), 0.341.
In the case of `CN[C@@H](C)C(=O)N[C@H](C(=O)N1CCC[C@H]1C(=O)Nc1snnc1-c1ccccc1)C1CCCCC1`, the Potency entry in test [1] and in test [2] was “inactive” in each case. Moreover, the Z-AUC in test [4] is 1.43 (inactive); in test [4] (setting [8]), 0.271; in test [4] (measured here: PEO4 Z-AUC) it was -0.618.
For the compound `C/C=C1\NC(=O)[C@H]2CSSCCC=C[C@H](CC(=O)N[C@H](C(C)C)C(=O)N2)OC(=O)[C@H](C(C)C)NC1=O`, the Potency in test [6] (HiBiT) is 0.4 nM (active). Besides, in test [6] (Viability), the activity change, negative = inhibition is -27.6% (inactive).
Take `CC/C(=C(/c1ccc(O)cc1)c1ccc(OCCNC)cc1)c1ccccc1`: the Potency in test [7] was 33200 nM (active). Also, the Potency result in test [2] and in test [3] was “inactive” in each case. Also, the figures for the Z-AUC in test [4], in test [4] (setting [8]) and in test [4] (measured here: PEO4 Z-AUC) were 0.452 (inactive), 0.257 and -0.283, respectively. Also, the figures for the activity change, negative = inhibition in test [6] (HiBiT) and in test [6] (Viability) were -7.57% (inactive) and -19.4% (inactive), respectively.
On to `COc1ccc(S(=O)(=O)NCc2ccc(C(=O)NCCc3ccc(Cl)cn3)cc2)cc1`, for which the Potency entry in test [1], in test [2] and in test [3] was “inactive” in each case. The results for the Z-AUC in test [4], in test [4] (setting [8]) and in test [4] (measured here: PEO4 Z-AUC) were -2 (inactive), -0.947 and -0.745, respectively.
For `CCS(=O)(=O)Nc1ccc(Oc2ccc(F)cc2F)c(-c2cn(C)c(=O)c3[nH]ccc23)c1`, the Potency was 13.2 nM (active) in test [7], 7.4 nM (active) in test [5], 38.9 nM (active) in test [4] and 55.7 nM (active) in test [6] (HiBiT). Further, the Potency entry in test [2] and in test [3] was “inactive” in each case. For the same compound, the Z-AUC in test [4] (setting [8]) is -1.41; in test [4] (measured here: PEO4 Z-AUC), -1.58. Further, the activity change, negative = inhibition in test [6] (Viability) was -28.2% (inactive).
Turning to `Cc1cc(Oc2ccc3nc(COc4ccc(CC5SC(=O)NC5=O)cc4)n(C)c3c2)cc(C)c1N` (configuration not stated), the Potency entry in test [1] and in test [2] was “inactive” each time. Besides, the figures for the Z-AUC in test [4], in test [4] (setting [8]) and in test [4] (measured here: PEO4 Z-AUC) were -0.262 (inactive), 0.128 and -0.444, respectively.

These data come from PubChem BioAssay (NCATS).
